DRV1 agonist – agonists of human resolvin D1 receptor DRV1 (GPR32); CHO-K1 GPR32 beta-arrestin PathHunter luminescence, 90 min; zero percent set by DMSO-only wells; activation, % at 76.9 µM; O75388; actives 2.5% (n = 48,000);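 active = activation of at least 60% and not above a set upper limit, about 1 call in 100 departs from these limits; inconclusive = activation of 40% to 60%, or above that upper limit; inactive = activation under 40%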
Target sequence (O75388 whole entry, looked up): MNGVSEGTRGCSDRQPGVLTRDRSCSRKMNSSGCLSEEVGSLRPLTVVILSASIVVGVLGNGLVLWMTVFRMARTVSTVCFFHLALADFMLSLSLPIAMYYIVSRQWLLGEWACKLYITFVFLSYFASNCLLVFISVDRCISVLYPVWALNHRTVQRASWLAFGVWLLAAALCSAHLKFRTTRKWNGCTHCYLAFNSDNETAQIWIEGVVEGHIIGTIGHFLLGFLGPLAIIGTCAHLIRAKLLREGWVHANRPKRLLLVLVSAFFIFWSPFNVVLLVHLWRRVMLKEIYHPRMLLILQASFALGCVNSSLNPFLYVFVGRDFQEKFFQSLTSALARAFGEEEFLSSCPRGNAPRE
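PathHunter enzyme-fragment complementation, CHO-K1 GPR32 stable line; 2,500 cells/well, overnight attach; cpd 90 min 37 °C 5% CO2; detection reagent 1 h RT; chemiluminescence. DMSO = EC0.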
FH mod – Identification of activators of human fumarate hydratase by quantitative high-throughput screening; FH coupled MDH/diaphorase resazurin fluorescence, 15 min; Potency, µM (top dose mostly 79.9 µM), most hits filed as inhibitors; AID 1347055, 2019; actives 0.22% (n = 54,000); note: the screen sought activators but most active calls are inhibition curves; nearly all actives have a fitted effect of over 45% in size
NTMT1 inh – blocks human N-terminal methyltransferase 1 activity | Potency, µM (highest dose often 114 µM), hits mostly inhibitors | NTMT1 MTase-Glo SAH luminescence, purified enzyme | AID 1645870 | actives 2.5% (n = 59,000); note: nearly all actives have a fitted effect of over 65% in size
Target sequence (Q9BV86 whole entry, looked up): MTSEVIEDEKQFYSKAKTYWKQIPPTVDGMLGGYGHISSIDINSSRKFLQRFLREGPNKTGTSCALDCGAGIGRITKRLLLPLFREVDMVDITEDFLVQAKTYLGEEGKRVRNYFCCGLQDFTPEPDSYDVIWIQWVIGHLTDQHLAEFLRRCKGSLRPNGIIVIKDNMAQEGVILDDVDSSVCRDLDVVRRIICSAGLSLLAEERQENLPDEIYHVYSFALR
SKOV3 invasion – inhibitors of ovarian cancer cell adhesion and invasion in omental model; SKOV3ip1-GFP adhesion/invasion on 3D omental model, fluorescence; Potency, µM (doses to about 45.8 µM), actives largely listed as inhibitors; actives 0.1% (n = 46,000); AID 1963576; note: nearly all actives have a fitted effect of over 65% in size
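A 3D layer of primary human omental fibroblasts, mesothelial cells, fibronectin and collagen I, grown 48 hr, received SKOV3ip1-GFP cells in serum-free medium plus compounds at 0.36-46 umol/L. After 2 hr RT and 16 hr 37 C, fixed adherent GFP cells were counted; normalized to DMSO and tomatine.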
A number is an active result; - = inactive; ? = inconclusive; . = no result given; ! = not active in a repeat. A selection: hits, their analogues and other compounds. The true share with any hit is near 3.9%. Unless noted, calls come from the whole dose curve; as a rule, active = well fitted curve in the direction sought with a large enough effect; inconclusive = small, poorly fitted or top-dose-only effect, or another doubt; inactive = no such curve, though single readings can be large; an effect the other way counts as inactive or inconclusive.

SMILES	DRV1 agonist	FH mod	NTMT1 inh	SKOV3 invasion
COc1ccc(Cl)cc1NC(=O)CSc1c2c(nc3ccccc13)CCC2	-	?	-	-
CCCCCCCCn1cc(CN(CC)CC)c2cc(-c3cnc(N)nc3)ccc21	.	-	?	.
O=C(Nc1nnc(S(=O)(=O)N2CCCCCC2)s1)c1ccccc1	-	-	-	-
O=C(CCNS(=O)(=O)c1ccc(Br)s1)Nc1ccc(Br)cc1	89	-	-	-
CCOc1ccc(-c2cn3c(n2)sc2cc(C(=O)NCCCN4CCCCC4)ccc23)cc1	-	-	50.1µM	11.2µM
COC(=O)c1scc(-c2ccc(C)cc2)c1S(=O)(=O)Nc1c(C)cc(C)cc1C	-	-	-	-
O=C(Nc1cccc(C(F)(F)F)c1)c1cc(-c2ccc3c(c2)OCCO3)on1	94	-	-	?
O=C(CCC1N=C2c3ccccc3N=C(SCc3ccc(Cl)cc3)N2C1=O)NCCc1ccccc1 (configuration not stated)	-	?	-	?
O=C(CC(c1ccccc1)c1ccccc1)N1CCN(C(c2ccccc2)c2ccccc2)CC1	.	-	-	.
COc1cccc(NC(=O)CSc2c3c(nc4ccccc24)CCCC3)c1	-	-	-	11.2µM
O=c1c(Nc2ccc(Br)c(Br)c2)c(Nc2nnc(-c3ccncc3)s2)c1=O	.	.	79µM	.
O=C1NC(=O)C(c2ccccc2[N+](=O)[O-])=C1Nc1ccc(O)c(Cl)c1	-	25µM!	45µM!	-
CCN(CCCNC(=O)CSc1cc(=O)n(CC)c2ccccc12)c1ccccc1	117	-	?	-
COc1cc(-c2ncn(/C=C\C(=O)OC(C)C)n2)cc(C(F)(F)F)c1	.	-	-	.
Cc1cccc(C)c1-n1c(SCC(=O)Nc2ccc(F)cc2)nnc1-c1cccc([S+](=O)([O-])N2CCCC2)c1	.	.	-	.
CCOc1ccc(-c2cn3c(n2)sc2cc(C(=O)NCCCN(CC)CC)ccc23)cc1	-	-	39.8µM	?
Cc1onc(-c2c(F)cccc2Cl)c1C(=O)Nc1ccc(OC(C)C)cc1	-	-	-	-
CCC(C)/C=C(C)/C=C/C1=CC2=C(Cl)C(=O)C(C)(OC(C)=O)C(=O)C2=CN1CCCC(=O)O (configuration not stated)	.	-	-	.
Cc1ccc(CNC(=O)Cc2csc3ccccc23)cc1	85	-	-	-
Cc1cc(N[S+](=O)([O-])c2cc3c(cc2F)NC(=O)CC3)ccc1Br	.	.	-	.
C[C@@H](N)C(=O)Nc1cccc(-c2nn3c(=O)cc(N4CCNCC4)nc3s2)c1	.	.	-	.
CC(C)c1onc(-c2c(Cl)cccc2Cl)c1COc1ccc(/C=C/c2cccc(C(=O)O)c2)c(Cl)c1	.	.	31.6µM	.
O=S(=O)(c1cccc2c(Cl)cccc12)N1CCCNCC1	-	-	?	.
CCN1CCC(N(Cc2ccc3c(c2)OCO3)C(=O)Nc2ccc(Br)c(C)c2)CC1	80	-	?	?
Cc1ccc(C(=O)NCCc2csc(-c3cccc(F)c3)n2)cc1C	61	-	-	-
SMILES	DRV1 agonist	FH mod	NTMT1 inh	SKOV3 invasion
Cc1ccc(OCC(=O)Nc2nnc(SCc3cc(=O)c4ccccc4[nH]3)s2)cc1	120	-	-	-
CN[C@H]1CC[C@@H](c2ccc(Cl)c(Cl)c2)c2ccccc21	81!	?	28µM!	.
Cc1ccc(N2CCN(C(=O)c3ccc4c(Cl)c5c(nc4c3)CCCC5)CC2)c(C)c1	-	-	-	-
O=C(Nc1ccccc1C(F)(F)F)N1Cc2ccccc2Oc2ncccc21	-	-	-	-
CCOc1cc(C(=O)Nc2ccc(NC(=O)c3cc4ccccc4o3)c(OC)c2)cc(OCC)c1OCC	105.2	-	-	?
Cc1nc(-c2cccc(F)c2)sc1CCNC(=O)c1ccc(F)c(F)c1	63	?	-	-
COC(=O)c1cc2sc(Cl)cc2n1Cc1c(C)cc(C)cc1C	-	-	-	-
CC(C)c1ccccc1-c1ncc(N)c(NCc2ccc(-c3cccnc3)cc2)n1	.	.	-	.
COc1ccccc1N1CCN(CC(O)COc2ccc(Cl)c(C)c2)CC1 (configuration not stated)	118	-	-	-
Cc1nc2c(-c3ccccc3)c(C)nn2c(C)c1CCC(=O)NCc1cccc(Cl)c1	62	-	-	-
Cc1ccc(/C=C/c2nc3ccccc3n2S(=O)(=O)c2ccc(Br)cc2)cc1	-	-	?	-
CN(C)CCCNC(=O)c1ccc(-c2cnc3c(O)cccc3c2)cc1	.	.	-	.
CC(C)c1ccccc1-c1nc(NCC2CCN(c3cccnc3)CC2)c2ccccc2n1	.	.	-	.
Cc1ccc(NS(=O)(=O)c2ccc3c(c2)NC(=O)CCS3)c(Br)c1	120	-	-	-
COC(=O)c1cc2sc(Cl)cc2n1CC(=O)Nc1cc(OC)cc(OC)c1	89	-	-	-
Cc1cc(Nc2ncc(Cl)c(Nc3ccccc3S(=O)(=O)C(C)C)n2)c(OC(C)C)cc1C1CCNCC1	.	-	14.1µM	.
Cc1ccc(-n2ncc3c(NCCO)ncnc32)cc1Cl	-	-	35.5µM	-
COc1cc(C2c3c(-c4cc(C)ccc4O)n[nH]c3C(=O)N2CCCO)ccc1OCCC(C)C (configuration not stated)	102	-	-	?
O=C(O)c1cccc(S(=O)(=O)N2CCN(S(=O)(=O)c3ccc4c(c3)OCCO4)CC2)c1	.	.	-	.
Cc1ccc(NC(=O)CSc2c3c(nc4ccccc24)CCCC3)cc1F	64.6	-	-	-
O=C(NCCc1csc(-c2cccc(F)c2)n1)c1ccc(Br)o1	94	-	-	-
CCn1c(CN2CCCCC2)nc2cc(NC(=O)c3ccc([N+](=O)[O-])cc3)ccc21	71	-	-	-
COCCNC(=O)c1ccc2nc(CCc3ccccc3)oc2c1	-	-	89µM	-
CC(=O)OCC(=O)[C@@]1(O)CC[C@H]2[C@@H]3CCC4=CC(=O)C=C[C@]4(C)[C@@H]3[C@@H](O)C[C@@]21C	.	-	-	-
CC[C@H](CO)Nc1nc(NCc2ccc(-c3ccccn3)cc2)c2ncn(C(C)C)c2n1	.	-	-	.
SMILES	DRV1 agonist	FH mod	NTMT1 inh	SKOV3 invasion
CC(C)n1nc(C#Cc2ccccc2)c2c(N)ncnc21	.	-	?	.
CC(C)n1nc(-c2cc3cc(O)ccc3[nH]2)c2c(N)ncnc21	-	-	79.4µM!	.
Cc1ccc(OCCn2c(CCNC(=O)C3CCN(C(=O)OC(C)(C)C)CC3)nc3ccccc32)cc1	.	.	-	.
O=C(Nc1nc2ccc(F)cc2s1)c1nc(S(=O)(=O)Cc2ccccc2F)ncc1Cl	105	-	-	?
Cc1ccc(Nc2c(-c3ccc(O)cc3)nc3cccc(C)n23)cc1	116.9	-	?	-
COC(=O)CC1(O)C(=O)Nc2ccccc21 (configuration not stated)	.	-	-	.
CCCCC(=O)OCC(=O)[C@]1(O)Cc2c(O)c3c(c(O)c2[C@@H](O[C@H]2C[C@H](NC(=O)C(F)(F)F)[C@H](O)[C@H](C)O2)C1)C(=O)c1c(OC)cccc1C3=O	.	.	-	.
